Shown are actives, neighbours in structure and some others; about 19% of the full set was active somewhere.
HT1080NT lethal – kills 2HG-producing HT-1080-NT fibrosarcoma cells | HT-1080-NT fibrosarcoma viability, CellTiter-Glo ATP luminescence, 48 h | actives 1.6% (n = 360,000) | AID 686970 | Potency, µM (titrated, usually from 46.1 µM), without a hit: at the highest dose activity, negative = less viability, usual class: cytotoxic;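 also: NT is the 2HG producing partner of a matched IDH1 knockdown line; potency is read from the fitted curve at half-maximal effect; 0% = DMSO-treated cells and -100% = media-only wells without cells; nearly all actives have a fitted effect of over 55% in size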
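Fibrosarcoma NT cells, 750 per well in 5% FBS RPMI, were exposed to compound for 48 hours. Viability: CellTiter-Glo luminescence.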
DT40 TDP1 CPT – growth inhibition of DT40 Tdp1-/-;hTDP1 cells with camptothecin (screen for TDP1 inhibitors). chicken DT40 Tdp1-/-;hTDP1 cells + 20 nM CPT, ATP luminescence, 48 h. Potency, µM (top dose mostly 46.2 µM), for the others: top-dose activity change, negative = growth inhibition, most hits filed as inhibitors. actives 12% (n = 420,000); also: potency is read from the fitted curve at half-maximal effect; nearly all actives have a fitted effect of over 55% in size
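Chicken DT40 Tdp1-/- cells stably complemented with human TDP1 were seeded at 400 cells/well in medium containing 20 nM camptothecin, exposed to pin-transferred compounds, and grown at 37 °C for at least 48 hr. Viability was read as ATP luminescence.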
HT1080 IDH1KD tx – kills HT-1080 cells with IDH1 knockdown | Potency, µM (highest dose often 46.1 µM), for inactives: top-dose activity, negative = toxicity, usual class: cytotoxic | AID 686971 | actives 2% (n = 360,000) | HT-1080 IDH1 knockdown viability, ATP luminescence, 48 h;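 also: potency is read from the fitted curve at half-maximal effect; 0% = DMSO wells and -100% = cell-free medium wells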
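Luminescent ATP read-out (CellTiter-Glo, 10 min at room temperature) after 48 h compound exposure at 37 °C gave viability of IDH1-knockdown HT-1080 cells. Activity was normalised to DMSO and cell-free wells, then fitted as concentration-response curves.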
IL1B secr inh – inhibitors of inflammasome signaling (IL-1 beta secretion); THP-1 LPS/ATP IL-1B secretion, AlphaLISA, 16 h; hits give low values; activity change, % at 57.5 µM; actives 4.7% (n = 360,000); in the data active = activity change below about -50%; inconclusive = mostly about -30% to -49%
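Secreted IL-1B measured by AlphaLISA bead assay after 16 h compound exposure of THP-1 cells; compounds (final up to 57.5 uM) added 1 h before LPS (250 ng/mL) and ATP (1.25 mM) stimulation; lower signal means less secretion.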
TDP1 cell noCPT – qHTS for Inhibitors of human tyrosyl-DNA phosphodiesterase 1 (TDP1): qHTS in cells in absence of CPT | DT40 Tdp1-/- hTDP1 cells, no CPT, ATP luminescence, 48 h | Potency, µM (titrated, usually from 46.2 µM), inactives show at the highest dose activity change, negative = growth inhibition, hits mostly inhibitors | actives 15% (n = 420,000); also: potency is read from the fitted curve at half-maximal effect; nearly all actives have a fitted effect of over 55% in size
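Camptothecin absent (DMSO only). Human TDP1-complemented DT40 knockout cells, 400 cells/well, 37 °C for minimum 48 hr; ATP measured via CellTiter-Glo, 30 min dark incubation, luminescence.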
* hit, by the source's call; i = inactive; ? = inconclusive; . = no result given; [ ] = remark or other dose. Unless noted, calls follow the shape of the dose curve; as a rule, active = well fitted curve in the direction sought with a large enough effect; inconclusive = small, poorly fitted or top-dose-only effect, or another doubt; inactive = no such curve, though single readings can be large; an effect the other way counts as inactive or inconclusive. Unless noted, % is scaled to controls: 0 for no effect and ±100 for the full control effect.

SMILES	HT1080NT lethal	DT40 TDP1 CPT	HT1080 IDH1KD tx	IL1B secr inh	TDP1 cell noCPT
Cc1ccc(NC(=O)Cc2ccc(-c3ccccc3)cc2)nc1	?	?	-9.2%	-60.3*	-27.3%
O=C(NCC1Cc2cc(F)cc(-c3cnccn3)c2O1)c1cccc(Cl)c1 (stereo not given)	.	?	.	.	18.4µM*
c1ccc2nccnc2c1	.	0.794µM*	.	.	1.12µM*
O=S(=O)(c1ccc2c(c1)OCCO2)N1CCN(c2nc(-c3ccccc3)nc3ccccc23)CC1	11.8%	?	-0.5%	.	?
COc1cccc(OCc2cc(C(=O)N(C)Cc3nc(C)cs3)no2)c1	11.2%	?	13.2%	-1.9	?
Cc1ccc(S(=O)(=O)c2nc(-c3ccc(F)cc3)oc2N2CCN(c3ccccc3)CC2)cc1	.	?	.	.	18.4µM*
COC(=O)c1ccc(NCc2cc(O)ccc2O)cc1O	?	5.17µM*	?	-104.2*	3.26µM*
CN(C)c1ccc(NC(=O)c2sc(SCC(=O)Nc3nccs3)nc2N)cc1	-3.0%	?	-2.4%	-21.9	16.4µM*
Cc1nnc(NC(=O)C2CCN(C(=O)c3ccsc3)CC2)s1	.	-8.8%	.	.	2.9%
COc1ccc(NC(=O)Cn2c(=O)n(-c3cccc(C)c3)c(=O)c3c2c2cc(C)ccc2n3C)cc1OC	.	-5.6%	.	.	?
O=C(c1ccccc1)c1cc([N+](=O)[O-])ccc1N1CCOCC1	1.03µM*	0.731µM*	0.731µM*	31.4	0.82µM*
COC(=O)Cc1c(C)c2ccc(OCC(=O)N3CCCC(C)C3)c(C)c2oc1=O (stereo not given)	-23.7%	25.9µM*	-5.7%	-4.4	?
COc1cccc(C=C(C(C)=O)C(=O)c2ccccc2)c1	?	20.6µM*	16.4µM*	-113.4*	14.6µM*
CCCCSCCCNC(=O)Nc1ccc(C)c(C)c1	-9.1%	-6.6%	-4.4%	-28.2	-11.4%
Cc1ccc(C(=O)c2cc([N+](=O)[O-])ccc2N2CC(C)OC(C)C2)cc1 (stereo not given)	18.4µM*	5.8µM*	?	33.2	3.26µM*
CCOc1ccc(CCNC(=O)C2CCN(c3nnc(-n4cccc4)s3)CC2)cc1	4.5%	9.7%	1.8%	9.5	?
Cc1ccc(NC(=O)c2cc(S(=O)(=O)Nc3ccc(C)cc3)cs2)cc1	-6.4%	23.1µM*	-17.3%	-77.9*	23.1µM*
Cc1ccc(C2Nc3cccc4cccc(c34)N2)s1	-7.7%	?	-13.0%	-8.2	18.4µM*
CCCCOc1ccc(CNn2c(C)nc3ccccc3c2=O)cc1	8.7%	?	0.9%	-3.7	23.1µM*
COc1ccc2[nH]c3c(=O)n(/N=C/[C@H]4C(C)C=C(C)CC4C)c(=O)[nH]c3c2c1 (stereo not given in full)	?	18.4µM*	?	-58.2*	16.4µM*
COc1ccc(/C=C2/C=Cc3ccccc32)cc1	.	1.4%	.	.	?
O=C(CCCSc1nc(-c2ccco2)cc(C(F)(F)F)n1)Nc1ccc2c(c1)OCO2	-23.1%	?	-23.6%	?	23.1µM*
NS(=O)(=O)c1ccc(Cl)c(C(=O)Nc2ccccc2[N+](=O)[O-])c1	-10.0%	2.6%	-7.1%	-56.3*	-5.0%
CC(C)(C)c1ccc(-c2ncccc2O)cc1	-3.2%	-14.0%	-3.9%	-5.5	?
CC(C)Oc1ccc(S(=O)(=O)N2CCOCC2)cc1NC(=O)C1COc2ccccc2O1 (stereo not given)	-2.6%	20.6µM*	-14.3%	-8.4	18.4µM*
SMILES	HT1080NT lethal	DT40 TDP1 CPT	HT1080 IDH1KD tx	IL1B secr inh	TDP1 cell noCPT
CCn1c(SCC(=O)Nc2nccs2)nnc1-c1ccc(S(=O)(=O)N2CCCCC2)cc1	-10.0%	?	-11.8%	-20.6	16.4µM*
COc1ccc(Cl)cc1NS(=O)(=O)c1ccc(OC)c(OC)c1	8.6%	-5.4%	-2.2%	25.1	-5.4%
CCOc1ccc(NC(=O)Nc2nc3ccc(S(C)(=O)=O)cc3s2)cc1	-18.1%	-27.0%	?	i	-29.2%
N/C(=N\O)c1ccc([N+](=O)[O-])s1	?	?	1.4%	0.0	?
CSc1cccc(NC(=O)C2CCCN(S(C)(=O)=O)C2)c1 (stereo not given)	-6.5%	-15.0%	0.0%	-19.3	-25.4%
Cc1ccc(Cn2c(N)nc3ccccc32)cc1	-19.8%	18.4µM*	-3.6%	-25.3	9.2µM*
COc1ccc(CCNC(=O)C(=O)NCC2OCCN2S(=O)(=O)c2ccc(Cl)cc2)cc1OC (stereo not given)	-1.0%	?	-10.7%	5.5	18.4µM*
CC(C)C(=O)N(Cc1cc2ccccc2[nH]c1=O)C(C)(C)C	21.1%	-17.8%	2.4%	10.8	20.6µM*
COc1ccc(C(=O)N/N=C/C(Br)=C/c2ccccc2)cc1	-11.3%	13µM*	-13.2%	-57.7*	14.6µM*
CC(C)(C)OC(=O)C[C@H]1C/C=C\C[C@@H](CC(=O)NCCO)C(=O)NC[C@H](c2ccccc2)OC1=O	6.7%	4.3%	4.7%	31.7	-14.7%
O=C(Nc1cccc(-c2csc(Nc3ccccc3)n2)c1)c1ccccc1	-26.0%	?	-26.0%	-61.2*	20.6µM*
CCN(C(=O)c1nn(-c2ccc(C)cc2)c(=O)c2c1c1ccccc1n2C)c1ccc(F)cc1	.	?	.	.	13µM*
Cc1ccc2cccc(N)c2n1	-1.2%	-1.4%	14.8%	14.5	-10.7%
O=C(NCc1ccc2c(c1)OCO2)c1cc(-c2ccccn2)nc2ccccc12	1.1%	-27.5%	-4.4%	-81.9*	?
CC(C)C[C@H]1CN(CCCC[C@H]2CNC(=O)C(=O)N2CCc2ccc(O)cc2)C(=O)C(=O)N1CCc1ccccc1	22.3%	-1.2%	?	40.3	-5.1%
OC(CN1CCCCCC1)CN(c1ccccc1)c1ccccc1 (stereo not given)	0.1%	?	-2.5%	0.0	?
COc1cc2c3c(c1)c(C1=NC(=S)NC1=O)c(O)n3C(C)(C)C=C2C	11.4%	-25.5%	25.0%	-15.9	-13.2%
Cc1cccc(NC(=O)C2CCN(S(=O)(=O)c3c(C)c(C)cc(C)c3C)CC2)n1	-25.0%	14.6µM*	?	-89.3*	16.4µM*

Assay outcomes deposited in PubChem by National Center for Advancing Translational Sciences (NCATS).
